Test results from PubChem BioAssay (NCATS).
Results filed as inconclusive are left out. Active and inactive are the calls of the source. Unless noted, the call rests on the fitted dose curve; in most records, active means well fitted curve in either direction with a large enough effect (not every such curve was filed as active); inconclusive means small, poorly fitted or top-dose-only effect, or another doubt; inactive means flat fitted curve, though single readings scatter.

Columns and labels:
[1] = target: Lysosomal acid glucosylceramidase (Homo sapiens) (UniProt P04062); test: Glucocerebrosidase-p2 (AID 348; in the data active means potency below about 10 µM; further: potency means the concentration at half of the fitted maximal effect); details: purified GBA, blue fluorogenic substrate, 40 min
In short: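 Compounds titrated from 0.6 nM upwards against 0.2 nM enzyme in pH 5.9 citric acid/KH2PO4, taurocholate, tween-20; blue fluorogenic substrate 80 uM, 40 min room temperature, stopped and read Ex 365/Em 440 for AC50.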

[2] = AP1 Signaling Pathway (AID 357); details: ME-180 AP-1-bla reporter, EGF-induced, beta-lactamase ratio, 5 h; at 7.69 µM (top of the series) unless noted;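 further: ME-180 reporter cells stimulated with EGF at its EC50 level; on the % scale 0 is the no-effect control and ±100 the full control effect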
In short: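 Beta-lactamase reporter under AP-1 response element, ME-180 background. Stimulus: EC50 EGF. Compound exposure 5 h, 37 °C. Detection: CCF4, 2.5 h RT, 460/530 nm. Values: AC50 from titration.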

[3] = NFAT Signaling Pathway (AID 444); details: Jurkat NFAT-bla M1, carbachol, beta-lactamase ratio, 5 h; at 7.69 µM (top of the series) unless noted;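 further: carbachol stimulus at about its EC50 of 1 µM final; on the % scale 0 is the no-effect control and ±100 the full control effect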
In short: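 Jurkat cells carrying an NFAT-driven β-lactamase reporter and co-transfected muscarinic M1 receptor were treated with compound plus carbachol (1 uM final, an EC50 level) for 5 h at 37 °C. CCF4 loading followed for 1 h at RT; 460/530 nm ratio gave %activity.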

[4] = Stat Signaling Pathway (AID 446); details: ME-180 SIE beta-lactamase reporter, IL-6 stimulated, 5 h; at 7.69 µM (top of the series) unless noted;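 further: ME-180 cervical cancer cells given 40 pM IL-6 alongside compound; SIE-controlled beta-lactamase reporter measured as 460/530 nm FRET emission ratio; on the % scale 0 is the no-effect control and ±100 the full control effect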
In short: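 Screening format detects activators and inhibitors alike: ME-180 SIE-bla cells stimulated at 40 pM IL-6 for 5 hrs with compound, then dual-emission beta-lactamase read at 405 nm excitation.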

[5] = target: Glucocorticoid receptor (Homo sapiens) (UniProt P04150); test: GR-EFC Redistribution (AID 451; calls by dose curve; further: potency means the concentration at half of the fitted maximal effect); details: CHO-K1 GR-EFC translocation, beta-gal luminescence, 2 h
In short: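 CHO-K1 cells stably expressing nuclear-localized β-gal enzyme acceptor and GR fused C-terminally to the enzyme donor fragment; ligand-driven nuclear translocation restores β-gal by complementation. Compounds titrated up to 46 uM final, 2 h at 37 °C; luminescence read.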

[6] = target: Mitogen-activated protein kinase 10 (Mus musculus) (UniProt Q61831); test: JNK3 AlphaScreen Assay (AID 530); details: JNK3 lysate, c-Jun phosphorylation; series mostly up to 57.1 µM;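 further: kinase came from lysate of stimulated human HepG2 cells; signal reports phosphorylation of biotinylated GST-cJun 1-79 at Ser73 with 10 µM ATP; on the % scale 0 is the no-effect control and ±100 the full control effect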
In short: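 Inhibitors reduce antibody binding to phosphorylated biotin-cJun, lowering AlphaScreen luminescence. Lysates from HepG2 cells pre-activated by IL-1beta plus TNF-alpha supplied JNK3; compounds were titrated.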

[7] = target: 3',5'-cyclic-AMP phosphodiesterase 4B (Homo sapiens) (UniProt Q07343); test: qHTS Assay for Inhibitors of PDE-IV (AID 607; active means well fitted activation curve with a large enough effect in the main read-out, with a control signal flat, not every such curve was filed as active; further: % of control where 0% means no effect); details: HEK293 ACTOne CNG channel cells, membrane potential fluorescence; series mostly up to 22.9 µM
In short: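 The readout is membrane depolarisation from a cAMP-sensing CNG channel, detected with a potential dye at ex 535/em 590. Cells were HEK293-derived (endogenous PDE-IV) at 1000 cells/well, titrated up to 22.9 uM final.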

[8] = qHTS Assay for Lipid Storage Modulators (AID 1519; calls by dose curve); details: Drosophila S3 cells, BODIPY lipid droplet/cell ratio, laser cytometry, cells loaded with oleic acid; for activity change, negative = inhibition: at 57.5 µM (top of the series)
In short: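 Cells seeded at 5,000 per well were treated with compounds over a concentration series and loaded with oleic acid (400 uM, as added). Lipid droplet fluorescence (488 nm excitation, 500-530 nm channel) was read by laser-scanning cytometry and normalized to 20 uM Triacsin C.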

[9] = Primary qHTS for small molecule stabilizers of the endoplasmic reticulum resident proteome: Secreted ER Calcium Modulated Protein (SERCaMP) assay (AID 1508630; active means well fitted curve in the direction sought with a large enough effect; an effect the other way counts as inactive or inconclusive; further: on the % scale 0 is the no-effect control and ±100 the full control effect); details: SH-SY5Y GLuc-SERCaMP (Gaussia luciferase released on ER calcium loss) secretion, thapsigargin, luminescence; series mostly up to 38.4 µM
In short: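 GLuc-SERCaMP-expressing SH-SY5Y cells, pretreated 16 h with compound, are challenged with thapsigargin to empty ER calcium stores; after 4 h, coelenterazine is added directly to the medium and luminescence is imaged.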

[10] = target: Cytochrome P450 3A4 (Homo sapiens) (UniProt P08684); test: qHTS Assay for Activators of Cytochrome P450 3A4 (AID 885; active means well fitted curve in the direction sought with a large enough effect; an effect the other way counts as inactive or inconclusive; further: nearly all actives have a fitted effect of over 65% in size); details: recombinant CYP3A4, Luciferin-PPXE luminescence, 60 min; series mostly up to 57.1 µM
In short: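 Steps: enzyme/substrate mix dispensed; compound added, 10 min RT; NADPH regeneration solution added, 60 min RT; luciferin detection buffer stops reaction; 20 min later luminescence measured.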

[11] = measured here: cell count channel max response
[12] = measured here: lipid channel max response

Glucocorticoid receptor (Homo sapiens), sequence (P04150 whole entry, looked up, the tested form may be a part): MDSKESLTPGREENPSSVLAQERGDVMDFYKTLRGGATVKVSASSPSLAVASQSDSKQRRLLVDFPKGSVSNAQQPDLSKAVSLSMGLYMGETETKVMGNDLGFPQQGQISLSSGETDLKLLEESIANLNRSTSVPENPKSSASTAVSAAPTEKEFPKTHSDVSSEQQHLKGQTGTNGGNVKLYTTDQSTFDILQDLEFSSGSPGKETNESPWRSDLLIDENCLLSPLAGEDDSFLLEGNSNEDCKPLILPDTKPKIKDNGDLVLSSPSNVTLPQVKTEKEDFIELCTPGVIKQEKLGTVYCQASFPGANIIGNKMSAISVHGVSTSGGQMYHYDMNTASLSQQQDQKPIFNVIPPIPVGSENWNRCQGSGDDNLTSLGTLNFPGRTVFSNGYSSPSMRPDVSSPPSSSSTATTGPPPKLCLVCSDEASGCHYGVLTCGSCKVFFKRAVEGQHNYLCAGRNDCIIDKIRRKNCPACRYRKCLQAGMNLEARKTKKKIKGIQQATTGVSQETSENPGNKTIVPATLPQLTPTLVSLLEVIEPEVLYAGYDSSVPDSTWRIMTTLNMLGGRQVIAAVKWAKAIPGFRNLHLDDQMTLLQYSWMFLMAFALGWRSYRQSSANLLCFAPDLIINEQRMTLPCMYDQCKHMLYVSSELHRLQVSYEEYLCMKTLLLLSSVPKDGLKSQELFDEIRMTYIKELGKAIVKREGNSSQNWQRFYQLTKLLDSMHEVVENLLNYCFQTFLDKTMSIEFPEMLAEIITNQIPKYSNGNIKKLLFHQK
3',5'-cyclic-AMP phosphodiesterase 4B (Homo sapiens), sequence (Q07343 whole entry, looked up): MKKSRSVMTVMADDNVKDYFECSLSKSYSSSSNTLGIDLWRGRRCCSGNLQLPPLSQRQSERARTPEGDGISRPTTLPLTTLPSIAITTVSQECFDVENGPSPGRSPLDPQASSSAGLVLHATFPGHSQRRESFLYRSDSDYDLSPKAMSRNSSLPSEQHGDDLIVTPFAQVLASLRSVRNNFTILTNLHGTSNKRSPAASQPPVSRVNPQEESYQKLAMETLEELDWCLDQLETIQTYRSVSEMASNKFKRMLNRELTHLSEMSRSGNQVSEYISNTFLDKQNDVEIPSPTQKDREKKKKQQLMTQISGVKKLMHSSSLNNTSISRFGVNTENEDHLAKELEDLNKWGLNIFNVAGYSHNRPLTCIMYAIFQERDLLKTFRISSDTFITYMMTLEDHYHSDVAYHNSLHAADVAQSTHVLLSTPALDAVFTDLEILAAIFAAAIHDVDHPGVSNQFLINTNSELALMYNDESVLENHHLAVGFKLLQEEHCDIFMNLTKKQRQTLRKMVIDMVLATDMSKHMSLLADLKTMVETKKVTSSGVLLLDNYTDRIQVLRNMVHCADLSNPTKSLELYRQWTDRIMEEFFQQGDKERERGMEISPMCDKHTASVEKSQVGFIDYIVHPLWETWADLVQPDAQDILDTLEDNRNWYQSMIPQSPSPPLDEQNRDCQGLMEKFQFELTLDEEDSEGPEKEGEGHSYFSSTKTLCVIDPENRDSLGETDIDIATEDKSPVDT
Lysosomal acid glucosylceramidase (Homo sapiens), sequence (P04062 whole entry, looked up): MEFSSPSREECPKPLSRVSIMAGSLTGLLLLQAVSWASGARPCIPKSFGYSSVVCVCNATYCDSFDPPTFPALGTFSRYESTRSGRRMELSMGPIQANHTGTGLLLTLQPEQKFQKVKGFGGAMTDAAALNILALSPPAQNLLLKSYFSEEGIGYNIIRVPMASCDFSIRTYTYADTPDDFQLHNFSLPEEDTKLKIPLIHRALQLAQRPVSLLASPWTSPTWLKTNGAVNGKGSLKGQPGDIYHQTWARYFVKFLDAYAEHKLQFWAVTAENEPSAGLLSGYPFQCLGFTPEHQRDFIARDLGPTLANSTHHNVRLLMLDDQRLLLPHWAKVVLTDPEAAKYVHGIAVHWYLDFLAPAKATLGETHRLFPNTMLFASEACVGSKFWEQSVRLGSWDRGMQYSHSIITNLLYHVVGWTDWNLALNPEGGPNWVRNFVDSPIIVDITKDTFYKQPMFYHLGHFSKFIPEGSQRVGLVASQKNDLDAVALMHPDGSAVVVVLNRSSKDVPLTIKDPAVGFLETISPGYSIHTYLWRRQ
Cytochrome P450 3A4 (Homo sapiens), sequence (P08684 whole entry, looked up): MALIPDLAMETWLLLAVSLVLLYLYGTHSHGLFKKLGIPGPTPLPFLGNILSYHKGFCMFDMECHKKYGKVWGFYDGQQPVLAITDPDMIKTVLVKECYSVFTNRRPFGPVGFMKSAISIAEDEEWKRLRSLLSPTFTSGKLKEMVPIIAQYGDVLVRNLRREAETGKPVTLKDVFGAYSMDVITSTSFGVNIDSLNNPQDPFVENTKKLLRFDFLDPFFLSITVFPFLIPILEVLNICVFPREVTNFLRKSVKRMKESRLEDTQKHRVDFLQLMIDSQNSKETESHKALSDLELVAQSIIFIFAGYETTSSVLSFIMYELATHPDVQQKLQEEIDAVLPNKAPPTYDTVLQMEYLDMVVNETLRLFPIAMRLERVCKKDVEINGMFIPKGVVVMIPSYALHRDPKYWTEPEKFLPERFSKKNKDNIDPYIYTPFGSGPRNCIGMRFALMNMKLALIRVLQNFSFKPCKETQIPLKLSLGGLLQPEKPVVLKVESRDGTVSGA

SMILES: Cc1noc(C)c1C(=O)N1CCC[C@@]2(CCN(C(=O)Nc3cccc(C#N)c3)C2)C1
- Potency [1]: > 11.4 µM (inactive)
- activity change, negative = inhibition [2]: -3.34% (inactive)
- activity change, negative = inhibition [3]: 5.42% (inactive)
- activity, negative = inhibition [4]: -8.01% (inactive)
- Potency [5]: > 46 µM (inactive)
- Potency [6]: inactive
- Potency [7]: inactive
- activity change, negative = inhibition [8]: 5.85% (inactive)
- max response [8, 11]: 14.6%
- max response [8, 12]: 24.7%
- outcome [9]: inactive

SMILES: O=C(c1ccncc1)N1CCC2(CCCN(c3ccccc3)C2)CC1
- Potency [1]: > 11.4 µM (inactive)
- activity change, negative = inhibition [2]: -3.67% (inactive)
- activity change, negative = inhibition [3]: 3.61% (inactive)
- activity, negative = inhibition [4]: -3.54% (inactive)
- Potency [5]: > 46 µM (inactive)
- Potency [6]: inactive
- Potency [7]: inactive
- activity change, negative = inhibition [8]: 6.76% (inactive)
- max response [8, 11]: 7.52%
- max response [8, 12]: 17.5%
- outcome [9]: inactive

SMILES: COC(=O)N1CCC[C@@]2(CCN(c3ccccc3)C2)C1
- Potency [1]: > 11.4 µM (inactive)
- activity change, negative = inhibition [2]: -10.2% (inactive)
- activity change, negative = inhibition [3]: -9.75% (inactive)
- activity, negative = inhibition [4]: 7.98% (inactive)
- Potency [5]: > 46 µM (inactive)
- Potency [6]: inactive
- Potency [7]: inactive
- activity change, negative = inhibition [8]: -12.5% (inactive)
- max response [8, 11]: 14%
- max response [8, 12]: -1.29%
- outcome [9]: inactive

SMILES: O=C(c1cccc(F)c1)N1CCC[C@@]2(CCN(Cc3ccccc3)C2)C1
- Potency [1]: > 11.4 µM (inactive)
- activity change, negative = inhibition [2]: -3.14% (inactive)
- activity change, negative = inhibition [3]: -11.7% (inactive)
- activity, negative = inhibition [4]: 9.35% (inactive)
- Potency [5]: > 46 µM (inactive)
- Potency [6]: inactive
- Potency [7]: inactive
- activity change, negative = inhibition [8]: -0.915% (inactive)
- max response [8, 11]: 11.6%
- max response [8, 12]: 12%
- outcome [9]: inactive

SMILES: Cn1cccc1C(=O)N1CCC[C@@]2(CCN(c3ncccn3)C2)C1
- Potency [1]: > 11.4 µM (inactive)
- activity change, negative = inhibition [2]: -1.25% (inactive)
- activity change, negative = inhibition [3]: -9.56% (inactive)
- activity, negative = inhibition [4]: -1.27% (inactive)
- Potency [5]: > 46 µM (inactive)
- Potency [6]: inactive
- Potency [7]: inactive
- activity change, negative = inhibition [8]: 1.1% (inactive)
- max response [8, 11]: -6.2%
- max response [8, 12]: -1.14%
- outcome [9]: inactive

SMILES: O=C(Nc1cccc(F)c1)N1CC[C@@]2(CCCN(C(=O)c3ccncc3)C2)C1
- Potency [1]: > 11.4 µM (inactive)
- activity change, negative = inhibition [2]: -4.21% (inactive)
- activity change, negative = inhibition [3]: 9.18% (inactive)
- activity, negative = inhibition [4]: -6.29% (inactive)
- Potency [5]: > 46 µM (inactive)
- Potency [6]: inactive
- Potency [7]: inactive
- activity change, negative = inhibition [8]: 5.32% (inactive)
- max response [8, 11]: 15.8%
- max response [8, 12]: 23.2%
- outcome [9]: inactive

SMILES: CC(=O)N1CCC[C@@]2(CCN(C(c3ccccc3)c3ccccc3)C2)C1
- Potency [1]: > 11.4 µM (inactive)
- activity change, negative = inhibition [2]: -0.322% (inactive)
- activity change, negative = inhibition [3]: 3.9% (inactive)
- activity, negative = inhibition [4]: -10.9% (inactive)
- Potency [5]: > 46 µM (inactive)
- Potency [6]: inactive
- Potency [7]: inactive
- activity change, negative = inhibition [8]: -4.88% (inactive)
- max response [8, 11]: -3.73%
- max response [8, 12]: -8.87%
- outcome [9]: inactive

SMILES: Cc1noc(C)c1C(=O)N1CCC2(CC1)CN(Cc1cc(C(F)(F)F)cc(C(F)(F)F)c1)C2
- Potency [1]: > 11.4 µM (inactive)
- activity change, negative = inhibition [2]: -7.95% (inactive)
- activity change, negative = inhibition [3]: -16.8% (inactive)
- activity, negative = inhibition [4]: -3.94% (inactive)
- Potency [5]: > 46 µM (inactive)
- Potency [6]: inactive
- Potency [7]: inactive
- activity change, negative = inhibition [8]: -4.32% (inactive)
- max response [8, 11]: -1.83%
- max response [8, 12]: -4.57%
- outcome [9]: inactive

SMILES: O=C(c1csnn1)N1CCC2(CC1)CN(c1ncccn1)C2
- Potency [1]: > 11.4 µM (inactive)
- activity change, negative = inhibition [2]: 13.2% (inactive)
- activity change, negative = inhibition [3]: 16.9% (inactive)
- activity, negative = inhibition [4]: 1.44% (inactive)
- Potency [5]: > 46 µM (inactive)
- Potency [6]: inactive
- Potency [7]: inactive
- activity change, negative = inhibition [8]: 0.698% (inactive)
- max response [8, 11]: -0.721%
- max response [8, 12]: 1.07%
- outcome [9]: inactive

SMILES: COc1ccc(NC(=O)N2CC[C@@]3(CCCN(C(=O)c4ccncc4)C3)C2)cc1
- Potency [1]: > 11.4 µM (inactive)
- activity change, negative = inhibition [2]: -25.1% (inactive)
- activity change, negative = inhibition [3]: 16.8% (inactive)
- activity, negative = inhibition [4]: 5.11% (inactive)
- Potency [5]: > 46 µM (inactive)
- Potency [6]: inactive
- Potency [7]: inactive
- activity change, negative = inhibition [8]: 2.47% (inactive)
- max response [8, 11]: 0.213%
- max response [8, 12]: 7.4%
- outcome [9]: inactive

SMILES: Cc1noc(C)c1C(=O)N1CCC[C@@]2(CCN(c3ccccn3)C2)C1
- Potency [1]: > 11.4 µM (inactive)
- activity change, negative = inhibition [2]: -5.91% (inactive)
- activity change, negative = inhibition [3]: -10.2% (inactive)
- activity, negative = inhibition [4]: -3.33% (inactive)
- Potency [5]: > 46 µM (inactive)
- Potency [6]: inactive
- Potency [7]: inactive
- activity change, negative = inhibition [8]: -1.14% (inactive)
- max response [8, 11]: 20%
- max response [8, 12]: 24.9%
- outcome [9]: inactive

SMILES: COc1ccccc1CN1CC[C@@]2(CCCN(C(=O)c3cnccn3)C2)C1
- Potency [1]: > 11.4 µM (inactive)
- activity change, negative = inhibition [2]: -0.652% (inactive)
- activity change, negative = inhibition [3]: 0.87% (inactive)
- activity, negative = inhibition [4]: 9.03% (inactive)
- Potency [5]: > 46 µM (inactive)
- Potency [6]: inactive
- Potency [7]: inactive
- activity change, negative = inhibition [8]: 3.53% (inactive)
- max response [8, 11]: 12.1%
- max response [8, 12]: 17.4%
- outcome [9]: inactive

SMILES: CC(C)NC(=O)N1CC[C@@]2(CCCN(C(=O)c3cnccn3)C2)C1
- Potency [1]: > 11.4 µM (inactive)
- activity change, negative = inhibition [2]: 7.64% (inactive)
- activity change, negative = inhibition [3]: 11.4% (inactive)
- activity, negative = inhibition [4]: 4.04% (inactive)
- Potency [5]: > 46 µM (inactive)
- Potency [6]: inactive
- Potency [7]: inactive
- activity change, negative = inhibition [8]: 3.99% (inactive)
- max response [8, 11]: -1.16%
- max response [8, 12]: 5.89%
- outcome [9]: inactive

SMILES: COCC(=O)N1CCC2(CC1)CN(c1cccc(-c3ccccc3)c1)C2
- Potency [1]: > 11.4 µM (inactive)
- activity change, negative = inhibition [2]: -29.8% (inactive)
- activity change, negative = inhibition [3]: 19.3% (inactive)
- Potency [5]: > 46 µM (inactive)
- Potency [6]: inactive
- Potency [7]: inactive
- activity change, negative = inhibition [8]: 3.02% (inactive)
- max response [8, 11]: -3.81%
- max response [8, 12]: 0.928%
- outcome [9]: inactive

SMILES: O=C(c1cnccn1)N1CCC[C@@]2(CCN(c3ccccn3)C2)C1
- Potency [1]: > 11.4 µM (inactive)
- activity change, negative = inhibition [2]: 7.84% (inactive)
- activity change, negative = inhibition [3]: 0.825% (inactive)
- activity, negative = inhibition [4]: 0.945% (inactive)
- Potency [5]: > 46 µM (inactive)
- Potency [6]: inactive
- Potency [7]: inactive
- Potency [10]: inactive
- activity change, negative = inhibition [8]: 3.99% (inactive)
- max response [8, 11]: 24.1%
- max response [8, 12]: 26.9%
- outcome [9]: inactive
